{"source": "PubChem BioAssay AID602144", "about": "(Vanderbilt Specialized Chemistry Center, 2011)", "molecular_target": "Phospholipase D1 (Homo sapiens) (UniProt Q13393)", "test": "cellular phospholipase D1 activity inhibition – Calu-1 cells, single concentration (AID 602144);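 further: tested at 200 nM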", "conditions": "cellular PLD1 activity, active compounds read low", "note": "A number with no mark means an inactive call. Activity calls are given as the source filed them. No stated cut-off is given here; in the data, active means remaining activity below about 50%; inactive means the rest.", "data": [{"smiles": "O=c1[nH]c2ccccc2n1C1CCN(CCNC(=S)Nc2cccc3ccccc23)CC1", "values": [{"measurement": "remaining activity", "value": 152, "unit": "%"}]}, {"smiles": "O=C1c2ccccc2C(=O)N1CCN1CCC(n2c(=O)[nH]c3ccccc32)CC1", "values": [{"measurement": "remaining activity", "value": 112, "unit": "%"}]}, {"smiles": "O=C1c2ccccc2C(=O)N1CCCN1CCC(c2nc3ccccc3[nH]2)CC1", "values": [{"measurement": "remaining activity", "value": 95.3, "unit": "%"}]}, {"smiles": "Cc1cccc(C(=O)NCCN2CCC(n3c(=O)[nH]c4ccccc43)CC2)n1", "values": [{"measurement": "remaining activity", "value": "26.7% (active)"}]}]}
